# An excerpt weighted towards active compounds, which were near 19% of everything screened.
# Chronic BCR inh: inhibitors of chronic active B-cell receptor signaling | Potency, µM (titrated, usually from 46.1 µM), for inactives: top-dose activity change, negative = inhibition, actives largely listed as inhibitors | AID 493014 | 340,000 tested, 0.05% active | ABC-DLBCL IkBa-CBG/CBR reporter, luminescence ratio, 4 h; active = well fitted inhibition curve with a large enough effect in the signal ratio, with a control signal flat, not every such curve was filed as active; inconclusive = small, poorly fitted or top-dose-only effect, or effect the other way, or a change in a side signal; the % refers to the signal ratio;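 also: potency is read from the fitted curve at half-maximal effect; plate controls were basal doxycycline-induced cells for no effect and cells given 10 µM MG132 for full effect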
#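 TMD8 ABC-DLBCL cells carrying doxycycline-inducible green luciferase fused to IkappaBalpha plus unfused red luciferase were exposed to compounds (up to 46 uM) for 4 hrs at 37C. Activity came from the overlap-corrected green/red luminescence ratio.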
# SW480 rerep: DNA re-replication induction in SW480 cells; SW480 DNA re-replication, Hoechst DNA content imaging, 48 h; Potency, µM (top dose mostly 46.1 µM), for inactives: top-dose re-replication activation, usual class: activators; 340,000 tested, 1.8% active; AID 624297; also: potency is read from the fitted curve at half-maximal effect; % of control where 0% means no effect; nearly all actives have a fitted effect of over 55% in size
#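 First, 250 cells per well were seeded. Next, compound or vehicle (23 nL) was pinned in, plates sat 48 hr at 37 C. Finally Hoechst was added for 40 min before fluorescence scanning.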
# DT40 TDP1 CPT: DT40-hTDP1 cell growth loss with CPT; chicken DT40 Tdp1-/-;hTDP1 cells + 20 nM CPT, ATP luminescence, 48 h; 420,000 tested, 12% active; Potency, µM (top dose mostly 46.2 µM), inactives show at the highest dose activity change, negative = growth inhibition, most hits filed as inhibitors; also: potency is read from the fitted curve at half-maximal effect; % is scaled to controls: 0 for no effect and ±100 for the full control effect; nearly all actives have a fitted effect of over 55% in size
#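 Chicken DT40 Tdp1-/- cells complemented with human TDP1, 400 cells/well, exposed to compounds plus 20 nM camptothecin for at least 48 h at 37 C; viability read as ATP content by CellTiter-Glo luminescence.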
# DT40 TDP1 no CPT: qHTS for Inhibitors of human tyrosyl-DNA phosphodiesterase 1 (TDP1): qHTS in cells in absence of CPT. Potency, µM (doses to about 46.2 µM), for inactives: top-dose activity change, negative = growth inhibition, most hits filed as inhibitors. AID 686978, 2013. DT40 Tdp1-/- hTDP1 cells, no CPT, ATP luminescence, 48 h. 420,000 tested, 15% active; also: potency is read from the fitted curve at half-maximal effect; % is scaled to controls: 0 for no effect and ±100 for the full control effect; nearly all actives have a fitted effect of over 55% in size
#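 Camptothecin absent (DMSO only). Human TDP1-complemented DT40 knockout cells, 400 cells/well, 37 °C for minimum 48 hr; ATP measured via CellTiter-Glo, 30 min dark incubation, luminescence.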
# IL-1B inflam inh: inflammasome signaling inhibition, IL-1 beta readout; THP-1 LPS/ATP IL-1B secretion, AlphaLISA, 16 h; stronger effect = lower value; activity change, % at 57.5 µM; 360,000 tested, 4.7% active; AID 743279; in the data active = activity change below about -50%; inconclusive = mostly about -30% to -49%; also: % is scaled to controls: 0 for no effect and ±100 for the full control effect
#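 THP-1 cells pretreated 1 hr with compounds (up to 57.5 uM final), then stimulated with LPS (250 ng/mL final) plus ATP (1.25 mM final); secreted IL-1B measured by AlphaLISA after 16 hr, decreased signal indicating inhibition.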
# MCF10A rerep: inducers of DNA re-replication in MCF 10A breast cells. MCF 10A DNA re-replication, Hoechst nuclear intensity, 48 h. Potency, µM (top dose mostly 46.1 µM), inactives show top-dose activity, positive = re-replication, usual class: activators. 350,000 tested, 2.9% active; also: potency is read from the fitted curve at half-maximal effect; % of control where 0% means no effect; nearly all actives have a fitted effect of over 50% in size
# An asterisk follows results filed as active; i = inactive; ? = inconclusive; · = no result shown; ! = not active in a repeat; [ ] = dose if it differs, or a comment. Unless noted, calls follow the shape of the dose curve; as a rule, active = well fitted curve in the direction sought with a large enough effect; inconclusive = small, poorly fitted or top-dose-only effect, or another doubt; inactive = no such curve, though single readings can be large; an effect the other way counts as inactive or inconclusive.
SMILES,Chronic BCR inh,SW480 rerep,DT40 TDP1 CPT,DT40 TDP1 no CPT,IL-1B inflam inh,MCF10A rerep
COc1ccc(-c2noc(CSc3nnc(-c4ccncc4)n3-c3ccc(C)cc3)n2)cc1OC,·,·,16µM*,-51%,·,·
CC(C)C[C@H]1CN(CCCC[C@H]2CNC(=O)C(=O)N2CC2CCCCC2)C(=O)C(=O)N1Cc1ccccc1,·,·,?,?,-72*,·
COC(=O)[C@@H](Cc1ccccc1)NC(=O)Cn1cnc2c(SC)nc(N)nc21,-4%,-2%,-5%,-12%,0,4%
CN(C)C(=O)CCc1ccc2c3c([nH]c2c1)[C@]1(C)[C@@H](C(=O)N2CCCCC2)C[C@H](CC(=O)NCc2cccc(C(F)(F)F)c2)C(=O)N1CC3,-1%,-17%,21µM*,21µM*,-25,?
CCOC(=O)C1=C(COC(=O)c2ccco2)NC(=O)NC1CC (centres undefined),3%,-7%,-3%,-4%,24,2%
Cc1ccc(S(=O)(=O)N2CCN(C(=O)COC(=O)C3CCC3)CC2)c(C)c1,10%,-54%,-9%,-8%,10,-2%
CCOC(=O)Cc1csc(NC(=O)/C=C/c2ccc(Cl)cc2)n1,?,?,18µM*,?,0,?
COc1cc(OCc2ccccc2)c(OC)c(OCc2ccccc2)c1,·,?,21µM*,?,4,16µM*
CC(=O)N/N=C\c1cccc(OC/C=C/c2ccccc2)c1,?,?,-22%,-7%,-9,23%
O=C(c1ccc(Br)o1)N1CCN(c2ccc3nnc(-c4ccccc4)n3n2)CC1,10%,?,16µM*,15µM*,-6,19%
COc1cccc(S(=O)(=O)N(C)C[C@H]2OCc3cnnn3CCCC(=O)N([C@@H](C)CO)C[C@H]2C)c1,·,·,3%,-16%,-14,·
Cc1c(C(=O)NCCC#N)sc(=O)n1Cc1ccccc1F,·,·,-12%,20%,24,·
Cc1cccc(NC(=O)CSc2nc(=O)n(Cc3cccnc3)c3c2CCC3)c1C,6%,·,9%,-21%,·,·
COc1ccc(NC(=O)C2(C)CCN2Cc2ccccc2OC(F)F)cc1OC (centres undefined),·,·,?,12µM*,-6,·
O=C(C1CCN(Cc2cc(Cl)ccc2O)CC1)N1CCN(Cc2ccccc2)CC1,1%,11%,?,21µM*,-6,13%
CCN(c1ccccc1)S(=O)(=O)c1cccc(C(=O)NCC(c2ccc(OC)cc2)N2CCCCC2)c1 (centres undefined),·,·,18µM*,8.2µM*,-1,·
CN1CCCN(C(=O)c2c(F)cccc2Cl)CC1,0%,-19%,-30%,21%,-2,6%
COc1cc2c(cc1OC)C(C)N(C(=O)Nc1ccc(F)cc1)CC2 (centres undefined),-14%,?,13µM*,7.3µM*,-1,?
C=CCOc1ccc(C2OC34CCCCC3C(C#N)(C#N)C2(C#N)C(=N)O4)cc1 (centres undefined),20%,-1%,13µM*,6.5µM*,0,6%
Cc1ccccc1-c1ccc2ncnc(NC3CC3)c2c1,·,·,16µM*,?,·,·
O=C(Nc1cccc(/C=C/c2nc3ccccc3c(=O)[nH]2)c1)c1ccccc1Cl,?,?,16µM*,15µM*,-52*,?
CC1=Nc2cc(C(=O)NCC3CCCO3)ccc2Sc2ccc(Br)cc21 (centres undefined),?,?,3.7µM*,5.8µM*,59,18µM*
CCC1CN(CCNC(=O)c2ccc(N3CCOCC3)cc2)Cc2cc(OC)ccc2O1 (centres undefined),·,·,-16%,-29%,·,·
COC(=O)N1CCc2c(sc(NC(=O)C3=COCCO3)c2C#N)C1,0%,1.5µM*,1.3µM*,0.92µM*,4,2.1µM*
CC1(C)CC(=Cc2ccccc2[N+](=O)[O-])C(=O)c2ccccc21,·,·,-30%,16µM*,-13,·
SMILES,Chronic BCR inh,SW480 rerep,DT40 TDP1 CPT,DT40 TDP1 no CPT,IL-1B inflam inh,MCF10A rerep
O=C(Nc1cccc(Cl)c1)N1CCN2C(=O)c3ccccc3C12c1ccccc1 (centres undefined),?,?,?,18µM*,-58*,?
O=C(O)Cc1cc2ccccc2nc1C(=O)O,·,·,-10%,-9%,·,·
CC(C)(C)NC(=O)[C@@H]1CN(Cc2cccnc2)CCN1C[C@@H](O)C[C@@H](Cc1ccccc1)C(=O)N[C@H]1c2ccccc2C[C@H]1O,·,-40%,?,12µM*!,-23,-4%
CCOC(=O)CC(NC(=O)CCc1c(C)nc2cc(-c3ccccc3)nn2c1C)c1ccc(C)cc1 (centres undefined),·,·,16µM*,18µM*,·,·
CC(C)c1ccc2oc(=O)cc(CN3CCCCC3)c2c1,9%,-12%,29µM*,23µM*,-2,?
CCCc1nc2ccccc2c(=O)n1-c1ccc(C(=O)OCC)cc1,2%,-7%,?,?,22,1%
CCCN1C(=O)C(O)(C2COC(C)(C)CC2=O)c2ccccc21 (centres undefined),0%,?,3.7µM*,13µM*,11,-5%
CCc1ccc(N=c2c([N+](=O)[O-])nn(-c3ccc4c(c3)OCCO4)n2O)cc1,-4%,-20%,-13%,-12%,-19,10%
Cc1nc(N2C(=O)c3oc4ccccc4c(=O)c3C2c2ccccc2F)sc1C (centres undefined),·,·,2%,-5%,·,·
CC(C)(C)OC(=O)COc1ccc(/C=N/NC(=O)CN2CCCCC2)cc1,2%,0%,5%,12%,-3,-8%
Cc1ccc2c(=O)cc(C(=O)Nc3sc4c(c3C(=O)NCc3ccco3)CCC4)oc2c1,·,·,-6%,-22%,·,·
CC1(C(=O)Nc2cccc(-n3cnnn3)c2)Cc2ccccc2C(=O)O1 (centres undefined),?,12%,-16%,-10%,19,-1%
COc1ccc(-c2csc3ncnc(N4CCN(c5cccc(C)c5C)CC4)c23)cc1,-1%,-2%,15µM*,?,11,19%
COc1ccc(-n2c(=O)c(CCc3ccccc3)nc3cncnc32)cc1,·,·,-25%,-3%,·,·
COc1ccc(/C=N/NC(=O)c2cccnc2)cc1CN1CCCc2ccccc21,?,20%,?,12µM*,4,?
Cc1ccc(C(C)C)cc1NC(=O)Nc1ccc([N+](=O)[O-])cc1,?,-6%,4.6µM*,3.7µM*,-52*,?
CCOC(=O)N1CCN(CCC(=O)c2ccc(Cl)cc2)CC1,?,?,2.3µM*,3.3µM*,-1,?

# High-throughput results as filed in PubChem BioAssay.
